Consider 40 compounds from PubChem BioAssay (EPA / NIEHS).

Each structure is given as a SMILES string. Results filed as inconclusive are left out. Calls of active or inactive are those of the source. How the source made its calls: active means hit-call score of the fitted dose curve at least 0.9, where 1 is the maximum; inconclusive means response in the unintended direction; inactive means score below 0.9.

Broad substrate specificity ATP-binding cassette transporter ABCG2 (Homo sapiens), sequence (Q9UNQ0 whole entry, looked up): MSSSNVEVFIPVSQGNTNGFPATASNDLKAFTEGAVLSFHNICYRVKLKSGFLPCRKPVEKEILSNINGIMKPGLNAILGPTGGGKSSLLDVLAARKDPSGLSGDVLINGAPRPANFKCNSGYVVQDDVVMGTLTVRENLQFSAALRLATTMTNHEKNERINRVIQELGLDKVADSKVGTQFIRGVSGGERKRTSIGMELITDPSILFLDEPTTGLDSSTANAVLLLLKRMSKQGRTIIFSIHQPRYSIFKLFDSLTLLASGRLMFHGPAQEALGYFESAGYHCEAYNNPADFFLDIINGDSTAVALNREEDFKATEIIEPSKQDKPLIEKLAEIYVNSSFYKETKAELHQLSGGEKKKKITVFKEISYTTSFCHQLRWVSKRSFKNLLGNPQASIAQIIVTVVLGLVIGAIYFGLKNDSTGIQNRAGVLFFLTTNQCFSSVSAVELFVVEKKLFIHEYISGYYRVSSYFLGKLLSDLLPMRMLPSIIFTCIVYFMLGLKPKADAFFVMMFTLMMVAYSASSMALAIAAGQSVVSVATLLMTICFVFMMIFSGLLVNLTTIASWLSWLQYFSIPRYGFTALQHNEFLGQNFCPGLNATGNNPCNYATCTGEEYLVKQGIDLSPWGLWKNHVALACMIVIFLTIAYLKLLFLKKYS

Read-out in this assay: Broad substrate specificity ATP-binding cassette transporter ABCG2 (Homo sapiens) (UniProt Q9UNQ0)
Kind of assay: CLD_ABCG2_24hr: CellzDirect (CLD) Gene Expression Assay for ABC Transporter (ABCG2) at 24 hours (AID 2283685). As to the method:
CLD_24hr is a cell-based, multiplexed-readout assay that uses hepatocyte, a human liver primary cell, with measurements taken at 24 hours after chemical dosing in a 96-well plate.CLD_ABCG2_24hr is one of 16 assay component(s) measured or calculated from the CLD_24hr assay. It is designed to make measurements of mRNA induction, a form of inducible reporter, as detected with chemiluminescence signals by Quantitative Nuclease Protection Assay (qNPA) technology.Data from the assay component CLD_ABCG2_24hr was analyzed at the endpoint, CLD_ABCG2_24hr, in the positive analysis fitting direction relative to DMSO as the negative control and baseline of activity. Using a type of inducible reporter, gain-of-signal activity can be used to understand changes in the reporter gene as they relate to the gene ABCG2. Furthermore, this assay endpoint can be referred to as a primary readout. To generalize the intended target to other relatable targets, this assay endpoint is annotated to the transporter intended target family, where subfamily is ABC transporter.
Human hepatocyte cultures were treated daily for two consecutive days with fresh dosing solutions containing appropriate concentrations of the 320 ToxCast chemicals (chemical identities were blinded to CellzDirect and other ToxCast collaborators), vehicle control (0.2% DMSO), and positive control inducers as summarized in Table 1. Due to the large number of treatment groups and chemicals examined, the ToxCast chemicals were divided into two groups (spanning two independent cultures of hepatocytes from separate donor preparations (Hu778: ToxCast plates 1 and 2; Hu776: ToxCast plates 3 and 4). Each preparation of human hepatocyte cultures was treated with respective vehicle control, medium only control, set of six positive controls/reference chemicals for the five hepatic receptor pathways, and a subset of eight of the ToxCast chemicals (indoxacarb, pyrithiobac-sodium, norflurazon, cyhalofop-butyl, methomyl, thiram, acetochlor, and propiconazole). These replicate data, coupled with internal replicates designed within the blinded ToxCast chemical library, provided additional data to evaluate interindividual differences between hepatocyte preparations and their potential impact on chemical profiles.Cell morphology and integrity were evaluated using phase-contrast microscopy as an indicator of hepatocyte cell health (Tyson & Green, 1987). Cultures for each treatment group (i.e., media, vehicle [0.2% DMSO], positive control inducers [multiple concentrations], and the ToxCast chemicals [multiple concentrations]) were observed and cell morphology was assessed relative to vehicle control cultures at each harvest time point (0, 6, 24, or 48 h). […] Images were evaluated at the conclusion of the study to assess changes in cell integrity and account for the effects of chemical exposure on uncharacteristic changes in concentration-dependent gene expression profiles. The results from these determinations of apparent cytotoxicity were annotated (yes/no) alongside the corresponding qNPA data for reference.At the conclusion of each treatment period, hepatocyte cultures (96-well) were washed with 1 volume of HBSS, lysed by addition of 25 ul ArrayPlate lysis buffer (HTG, Tucson, AZ), and 70 ul/well of Denaturation Oil, denatured by incubation at 95C for 10 min, and frozen at approximately -70C until analysis by nuclease protection assay (qNPA) (Roberts et al., 2007). For qNPA analysis, cell lysates were thawed at 50C for approximately 30 min, qNPA probes were added, and samples were incubated at 95C for 10 min to begin the detection process by denaturing the target RNA, dissociating the duplexes and secondary structure hybridization. At the conclusion of the hybridization period, S1 nuclease reagent was added to each sample to digest all nonprotected nucleotides at 50C for 60-90 min. […]
On to `COP(=S)(OC)SCn1nnc2ccccc2c1=O`, for which the result was inactive.
The result for `CCNC(=O)NC(=O)C(C#N)=NOC` reads “inactive”; that for `COCC(=O)N(c1c(C)cccc1C)C(C)C(=O)OC` (stereo not given), “inactive”.
Consider `COCc1cnc(C2=NC(C)(C(C)C)C(=O)N2)c(C(=O)O)c1` (stereo not given), for which the call was inactive.
The result for `CCOc1nc(C(Cl)(Cl)Cl)ns1` reads “inactive”.
Consider `Cn1c(-c2ccccc2)cc(-c2ccccc2)[n+]1C`, for which the compound was classed as inactive.
The result for `CN=C=S` reads “inactive”; that for `CCCC(=NOCC)C1=C(O)CC(CC(C)SCC)CC1=O` (stereo not given), “inactive”; that for `CC(C)(C)C(=O)C(Oc1ccc(Cl)cc1)n1cncn1` (stereo not given), “inactive”.
The result for `COc1cc(Cl)c(OC)cc1Cl` reads “inactive”; that for `CC(C)Oc1cccc(NC(=O)c2ccccc2C(F)(F)F)c1`, “inactive”; that for `N#CN=C1SCCN1Cc1ccc(Cl)nc1`, “inactive”.
The result for `CC(C)N1C(=O)N(c2ccccc2)CSC1=NC(C)(C)C` reads “inactive”; that for `CC1(C)CON(Cc2ccccc2Cl)C1=O`, “inactive”; that for `CCCCC(C#N)(Cn1cncn1)c1ccc(Cl)cc1` (stereo not given), “inactive”.
Consider `CSC(=O)c1c(C(F)F)nc(C(F)(F)F)c(C(=O)SC)c1CC(C)C`, for which the compound was classed as inactive.
The result for `CC(C)=CC1C(C(=O)OCc2coc(Cc3ccccc3)c2)C1(C)C` (stereo not given) reads “inactive”; that for `C=C(C)CN(CC)c1c([N+](=O)[O-])cc(C(F)(F)F)cc1[N+](=O)[O-]`, “inactive”; that for `Cc1c(COC(=O)[C@@H]2[C@H](/C=C(\Cl)C(F)(F)F)C2(C)C)cccc1-c1ccccc1`, “inactive”.
For `CC(C)C1(C)N=C(c2ncccc2C(=O)O)NC1=O` (stereo not given), the compound was classed as inactive.
The entry for `CO/N=C(/C1=NOCCO1)c1ccccc1Oc1ncnc(Oc2ccccc2Cl)c1F` is “inactive”; for `CC1(C)C(C=C(Cl)Cl)C1C(=O)OC(C#N)c1cccc(Oc2ccccc2)c1` (stereo not given) it is “inactive”; for `CNC(=O)Oc1cccc2ccccc12` it is “inactive”.
The entry for `CCOP(=O)(OCC)Oc1nc(Cl)c(Cl)cc1Cl` is “inactive”; for `CCOc1nc(F)cc2nc(S(=O)(=O)Nc3c(Cl)cccc3Cl)nn12` it is “inactive”.
The entry for `Cc1ccc(N=CN(C)C=Nc2ccc(C)cc2C)c(C)c1` is “inactive”.
`COCC(C)N(C(=O)CCl)c1c(C)csc1C` (stereo not given): the result was inactive.
The result for `CC1(C)CCC(=Cc2ccc(Cl)cc2)C1(O)Cn1cncn1` (stereo not given) reads “inactive”; that for `COC(=O)NC(=S)Nc1ccccc1NC(=S)NC(=O)OC`, “inactive”; that for `N#Cc1c(Cl)cccc1Cl`, “inactive”.
The entry for `Clc1cccc(C(Cl)(Cl)Cl)n1` is “inactive”.
The entry for `CCOC(=O)C(C)OC(=O)c1cc(Oc2ccc(C(F)(F)F)cc2Cl)ccc1[N+](=O)[O-]` (stereo not given) is “inactive”.
As for `Nc1c(Cl)c(Cl)nc(C(=O)O)c1Cl`, the result was inactive.
The result for `CCCN(CC)CC1COC2(CCC(C(C)(C)C)CC2)O1` (stereo not given) reads “inactive”.
As to `O=C1C2CC=CCC2C(=O)N1SC(Cl)(Cl)Cl` (stereo not given), the result was inactive.
As for `Nc1c(Cl)c(F)nc(OCC(=O)O)c1Cl`, the compound was classed as inactive.
The entry for `Cc1nc(N(C)C)nc(OC(=O)N(C)C)c1C` is “inactive”; for `O=C(O)c1c(Cl)ccc2cc(Cl)cnc12` it is “inactive”; for `CC(C)N1C(=O)c2ccccc2NS1(=O)=O` it is “inactive”.
The result for `Cc1cnc(C2=NC(C)(C(C)C)C(=O)N2)c(C(=O)O)c1` (stereo not given) reads “inactive”.
